# Where “and” joins values, the source holds several entries; their conditions need not be identical. Equal values may be shown once. Hit rate of the full screen: of about 5,500 compounds, about 2,000 (36%) were called active. Roughly 18% stayed inconclusive and do not appear here. Rule as the data show it: active = normalized growth mostly below about 0.91 (no sharp cut-off); inconclusive = no clear call, values can overlap the other calls; inactive = mostly above about 0.92. The list shows a part of the results. A structure can be active in one record and inactive in another.
# Assay: chemical genetic growth profiling, strain panel (AID 1159580);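 also: tested at 20 µM; growth read once vehicle control cultures reached saturation at 30 °C; 1 = growth at the plate median or of vehicle wells; lower values mean less growth of the strain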
# Details: growth OD
smiles,measurement,setting,value
COC(=O)C1=C(C)NC(C)=C(C(=O)OC)C1c1ccccc1[N+](=O)[O-],normalized growth,"S. cerevisiae deletion strains, locus YKL009W, strain mrt4, stronger effect = lower value",0.959 (inactive)
same,normalized growth,"S. cerevisiae deletion strains, locus YKL068W, stronger effect = lower value",0.965 (inactive)
same,normalized growth,"S. cerevisiae deletion strains, locus YKL085W, strain MDH1 (second series), stronger effect = lower value",0.956 (inactive)
same,normalized growth,"S. cerevisiae deletion strains, locus YKL085W, strain MDH1, stronger effect = lower value",0.956 (inactive)
same,normalized growth,"S. cerevisiae deletion strains, locus YKL160W, strain elf1, stronger effect = lower value",0.901 (active)
same,normalized growth,"S. cerevisiae deletion strains, locus YKL190W, strain CNB1, stronger effect = lower value",0.84 (active)
same,normalized growth,"S. cerevisiae deletion strains, locus YKR001C, strain vps1, stronger effect = lower value",0.852 (active)
same,normalized growth,"S. cerevisiae deletion strains, locus YKR026C, strain gcn3, stronger effect = lower value",0.968 (inactive)
same,normalized growth,"S. cerevisiae deletion strains, locus YKR091W, strain srl3, stronger effect = lower value",0.954 (inactive)
same,normalized growth,"S. cerevisiae deletion strains, locus YLL001W, strain dnm1, stronger effect = lower value",0.972 (inactive)
same,normalized growth,"S. cerevisiae deletion strains, locus YLL026W, stronger effect = lower value",0.946 (inactive)
same,normalized growth,"S. cerevisiae deletion strains, locus YLL041C, strain sdh2, stronger effect = lower value",0.931 (inactive)
same,normalized growth,"S. cerevisiae deletion strains, locus YLR027C, strain aat2, stronger effect = lower value",0.899 (active)
same,normalized growth,"S. cerevisiae deletion strains, locus YLR039C, strain RIC1, stronger effect = lower value",0.535 (active)
same,normalized growth,"S. cerevisiae deletion strains, locus YLR058C, strain SHM2, stronger effect = lower value",0.996 (inactive)
same,normalized growth,"S. cerevisiae deletion strains, locus YLR102C, strain apc9, stronger effect = lower value",0.977 (inactive)
same,normalized growth,"S. cerevisiae deletion strains, locus YLR113W, strain HOG1, stronger effect = lower value",0.942 (inactive)
same,normalized growth,"S. cerevisiae deletion strains, locus YLR221C, strain rsa3, stronger effect = lower value",0.893 (active)
same,normalized growth,"S. cerevisiae deletion strains, locus YLR258W, strain gsy2, stronger effect = lower value",0.886 (active)
same,normalized growth,"S. cerevisiae deletion strains, locus YLR262C, strain YPT6 (second series), stronger effect = lower value",0.44 (active)
same,normalized growth,"S. cerevisiae deletion strains, locus YLR262C, strain YPT6, stronger effect = lower value",0.352 (active)
same,normalized growth,"S. cerevisiae deletion strains, locus YLR268W, strain sec22, stronger effect = lower value",0.764 (active)
same,normalized growth,"S. cerevisiae deletion strains, locus YLR320W, strain mms22, stronger effect = lower value",0.864 (active)
same,normalized growth,"S. cerevisiae deletion strains, locus YLR330W, strain CHS5, stronger effect = lower value",0.931 (inactive)
same,normalized growth,"S. cerevisiae deletion strains, locus YLR342W, strain FKS1 (second series), stronger effect = lower value",0.643 (active)
same,normalized growth,"S. cerevisiae deletion strains, locus YLR342W, strain FKS1, stronger effect = lower value",0.924 (inactive)
same,normalized growth,"S. cerevisiae deletion strains, locus YLR357W, strain rsc2, stronger effect = lower value",0.937 (inactive)
same,normalized growth,"S. cerevisiae deletion strains, locus YLR370C, strain arc18, stronger effect = lower value",0.942 (inactive)
same,normalized growth,"S. cerevisiae deletion strains, locus YLR371W, strain rom2, stronger effect = lower value",0.918 (inactive)
same,normalized growth,"S. cerevisiae deletion strains, locus YLR384C, strain iki3, stronger effect = lower value",0.976 (inactive)
same,normalized growth,"S. cerevisiae deletion strains, locus YLR418C, strain cdc73, stronger effect = lower value",0.706 (active)
same,normalized growth,"S. cerevisiae deletion strains, locus YML016C, strain PPZ1, stronger effect = lower value",0.899 (active)
same,normalized growth,"S. cerevisiae deletion strains, locus YML032C, strain rad52, stronger effect = lower value",0.959 (inactive)
same,normalized growth,"S. cerevisiae deletion strains, locus YML120C, strain ndi1, stronger effect = lower value",0.976 (inactive)
same,normalized growth,"S. cerevisiae deletion strains, locus YML124C, strain tub3, stronger effect = lower value",0.972 (inactive)
same,normalized growth,"S. cerevisiae deletion strains, locus YMR058W, strain fet3, stronger effect = lower value",0.231 (active)
same,normalized growth,"S. cerevisiae deletion strains, locus YMR078C, strain ctf18, stronger effect = lower value",0.981 (inactive)
same,normalized growth,"S. cerevisiae deletion strains, locus YMR125W, strain sto1, stronger effect = lower value",1.02 (inactive)
same,normalized growth,"S. cerevisiae deletion strains, locus YMR129W, stronger effect = lower value",0.958 (inactive)
same,normalized growth,"S. cerevisiae deletion strains, locus YMR205C, strain PFK2, stronger effect = lower value",0.866 (active)
same,normalized growth,"S. cerevisiae deletion strains, locus YMR223W, strain ubp8, stronger effect = lower value",0.839 (active)
same,normalized growth,"S. cerevisiae deletion strains, locus YMR231W, strain pep5, stronger effect = lower value",0.81 (active)
same,normalized growth,"S. cerevisiae deletion strains, locus YMR263W, strain SAP30, stronger effect = lower value",1 (inactive)
same,normalized growth,"S. cerevisiae deletion strains, locus YMR307W, strain GAS1, stronger effect = lower value",0.43 (active) and 0.863 (active)
same,normalized growth,"S. cerevisiae deletion strains, locus YNL067W, strain RPL9B, stronger effect = lower value",0.824 (active)
same,normalized growth,"S. cerevisiae deletion strains, locus YNL071W, strain lat1, stronger effect = lower value",0.941 (inactive)
same,normalized growth,"S. cerevisiae deletion strains, locus YNL128W, strain TEP1, stronger effect = lower value",0.642 (active)
same,normalized growth,"S. cerevisiae deletion strains, locus YNL153C, strain GIM3, stronger effect = lower value",0.939 (inactive)
same,normalized growth,"S. cerevisiae deletion strains, locus YNL175C, strain NOP13, stronger effect = lower value",1.01 (inactive)
same,normalized growth,"S. cerevisiae deletion strains, locus YNL183C, strain NPR1, stronger effect = lower value",0.927 (inactive)
same,normalized growth,"S. cerevisiae deletion strains, locus YNL197C, strain WHI3, stronger effect = lower value",0.997 (inactive)
same,normalized growth,"S. cerevisiae deletion strains, locus YNL209W, strain ssb2, stronger effect = lower value",0.698 (active)
same,normalized growth,"S. cerevisiae deletion strains, locus YNL224C, strain SQS1, stronger effect = lower value",1.02 (inactive)
same,normalized growth,"S. cerevisiae deletion strains, locus YNL233W, strain BNI4, stronger effect = lower value",0.845 (active)
same,normalized growth,"S. cerevisiae deletion strains, locus YNL248C, strain rpa49, stronger effect = lower value",0.951 (inactive)
same,normalized growth,"S. cerevisiae deletion strains, locus YNL250W, strain rad50, stronger effect = lower value",0.944 (inactive)
same,normalized growth,"S. cerevisiae deletion strains, locus YNL271C, strain bni1, stronger effect = lower value",0.909 (active)
same,normalized growth,"S. cerevisiae deletion strains, locus YNL298W, strain CLA4, stronger effect = lower value",0.953 (inactive)
same,normalized growth,"S. cerevisiae deletion strains, locus YNL307C, strain MCK1, stronger effect = lower value",0.903 (active)
same,normalized growth,"S. cerevisiae deletion strains, locus YNL322C, strain KRE1 (second series), stronger effect = lower value",1 (inactive)
same,normalized growth,"S. cerevisiae deletion strains, locus YNL322C, strain KRE1, stronger effect = lower value",0.918 (active) and 0.978 (inactive)
same,normalized growth,"S. cerevisiae deletion strains, locus YNR049C, strain mso1, stronger effect = lower value",0.962 (inactive)
same,normalized growth,"S. cerevisiae deletion strains, locus YNR052C, strain pop2, stronger effect = lower value",0.968 (inactive)
same,normalized growth,"S. cerevisiae deletion strains, locus YOL006C, strain TOP1, stronger effect = lower value",0.202 (active)
same,normalized growth,"S. cerevisiae deletion strains, locus YOL012C, strain htz1",0.327 (inactive)
same,normalized growth,"S. cerevisiae deletion strains, locus YOL147C, strain pex11, stronger effect = lower value",0.989 (inactive)
same,normalized growth,"S. cerevisiae deletion strains, locus YOR001W, strain rrp6, stronger effect = lower value",0.91 (inactive)
same,normalized growth,"S. cerevisiae deletion strains, locus YOR061W, strain CKA2, stronger effect = lower value",0.794 (active)
same,normalized growth,"S. cerevisiae deletion strains, locus YOR069W, strain VPS5, stronger effect = lower value",0.906 (active)
same,normalized growth,"S. cerevisiae deletion strains, locus YOR070C, strain gyp1, stronger effect = lower value",0.916 (active)
same,normalized growth,"S. cerevisiae deletion strains, locus YOR080W, strain dia2, stronger effect = lower value",0.978 (inactive)
same,normalized growth,"S. cerevisiae deletion strains, locus YOR083W, strain WHI5 (second series), stronger effect = lower value",1.03 (inactive)
same,normalized growth,"S. cerevisiae deletion strains, locus YOR083W, strain WHI5, stronger effect = lower value",0.909 (inactive)
same,normalized growth,"S. cerevisiae deletion strains, locus YOR106W, strain vam3, stronger effect = lower value",0.718 (active)
same,normalized growth,"S. cerevisiae deletion strains, locus YOR136W, strain idh2, stronger effect = lower value",0.965 (inactive)
same,normalized growth,"S. cerevisiae deletion strains, locus YOR144C, strain elg1, stronger effect = lower value",0.99 (inactive)
same,normalized growth,"S. cerevisiae deletion strains, locus YOR184W, strain ser1, stronger effect = lower value",0.792 (active)
same,normalized growth,"S. cerevisiae deletion strains, locus YOR231W, strain MKK1, stronger effect = lower value",0.999 (inactive)
same,normalized growth,"S. cerevisiae deletion strains, locus YOR265W, strain rbl2, stronger effect = lower value",0.903 (active)
same,normalized growth,"S. cerevisiae deletion strains, locus YOR270C, strain vph1, stronger effect = lower value",0.884 (inactive)
same,normalized growth,"S. cerevisiae deletion strains, locus YOR290C, strain snf2, stronger effect = lower value",0.958 (inactive)
same,normalized growth,"S. cerevisiae deletion strains, locus YOR316C, strain cot1, stronger effect = lower value",0.971 (inactive)
same,normalized growth,"S. cerevisiae deletion strains, locus YPL051W, strain arl3, stronger effect = lower value",0.748 (active)
same,normalized growth,"S. cerevisiae deletion strains, locus YPL055C, strain LGE1, stronger effect = lower value",0.64 (active)
same,normalized growth,"S. cerevisiae deletion strains, locus YPL078C, strain atp4, stronger effect = lower value",0.984 (inactive)
same,normalized growth,"S. cerevisiae deletion strains, locus YPL106C, strain sse1, stronger effect = lower value",0.932 (inactive)
same,normalized growth,"S. cerevisiae deletion strains, locus YPL240C, strain hsp82, stronger effect = lower value",0.9 (active)
same,normalized growth,"S. cerevisiae deletion strains, locus YPL241C, strain CIN2, stronger effect = lower value",0.918 (active) and 0.973 (inactive)
same,normalized growth,"S. cerevisiae deletion strains, locus YPL256C, strain CLN2, stronger effect = lower value",0.932 (inactive)
same,normalized growth,"S. cerevisiae deletion strains, locus YPR119W, strain clb2, stronger effect = lower value",0.981 (inactive)
same,normalized growth,"S. cerevisiae deletion strains, locus YPR141C, strain kar3, stronger effect = lower value",0.974 (inactive)
same,normalized growth,"S. cerevisiae deletion strains, locus YPR163C, strain tif3, stronger effect = lower value",0.958 (inactive)
same,normalized growth,"S. cerevisiae deletion strains, locus YPR167C, strain met16, stronger effect = lower value",0.903 (active)
same,normalized growth,"S. cerevisiae deletion strains, strain wtn01, stronger effect = lower value",0.772 (active)
same,normalized growth,"S. cerevisiae strains, strain wild type, stronger effect = lower value",0.818 (active)
